Results on 39 molecules are retold here after PubChem BioAssay (EPA / NIEHS).

SMILES strings stand for the structures. “And” between values parts separate entries of the source, which are not always exact repeats. Equal values may be shown once. Some compounds were tested as several samples or in several runs, with calls that do not always agree. The source made the active and inactive calls. How the source made its calls: active means hit-call score of the fitted dose curve at least 0.9, where 1 is the maximum; inactive means score below 0.9.

Read-out in this experiment: Vascular cell adhesion molecule 1 (VCAM1), VCAM1 (gene 7412)
As to the kind of experiment: BSK_LPS_VCAM1: BioMAP Diversity Plus: LPS Assay for Vascular cell adhesion molecule 1 (VCAM1) Biomarker Activity (AID 2283086). To be noted: primary human HUVEC with PBMC; actives raise or lower the signal. As for the experimental part:
BSK_LPS is a cell-based, multiplexed-readout assay that uses umbilical vein endothelium and peripheral blood mononuclear cells, a human vascular primary cell co-culture, with measurements taken at 24 hours after chemical dosing in a 96-well plate.BSK_LPS_VCAM1 is an assay component measured in the BSK_LPS assay. It measures VCAM-1 antibody related to regulation of gene expression using ELISA technology.Data from the assay component BSK_LPS_VCAM1 was analyzed into 1 assay endpoint. This assay endpoint, BSK_LPS_VCAM1, was analyzed with bidirectional fitting relative to DMSO as the negative control and baseline of activity. Using a type of binding reporter, gain or loss-of-signal activity can be used to understand changes in the signaling as they relate to the gene VCAM1. Furthermore, this assay endpoint can be referred to as a primary readout, because this assay has produced multiple assay endpoints where this one serves a signaling function. To generalize the intended target to other relatable targets, this assay endpoint is annotated to the cell adhesion molecules intended target family, where the subfamily is Immunoglobulin CAM.
The levels of cell surface (or secreted, indicated by the prefix "s") biomarker endpoints were measured by ELISA. Overt cytotoxicity to cells in confluent adherent cultures (all systems other than the BT system) was assessed by measuring total protein levels using sulforhodamine B (SRB) staining in parallel cultures at the time of biomarker measurements, indicated as SRB endpoints. For proliferation assays for adherent cell types, individual cell types are cultured at sub-confluence and relative cell numbers quantified by SRB staining at time points optimized for each system (48 h: 3C and CASM3C systems; 72 h: BT and HDF3CGF systems; 96 h: SAg system). SRB was performed by staining cells with 0.1% SRB after fixation with 10% TCA and reading wells at 560 nm.Viability and proliferation of PBMC (T cells) was quantified by Alamar Blue reduction for the SAg and BT systems. For PBMC viability (referred to as PBMC Cytotoxicity within the assay endpoint names), cells were plated (75,000/well in a 96-well plate) and then chemical samples added for 1 h before addition of activators, SEB and TSST-1 (20 ng/mL final concentration each). Cells were incubated for 90 h. Then, Alamar Blue (20 uL/well) (Invitrogen, Cat DAL1100) was added for 6 h, and the plates were read with a fluorescence microplate reader at 546/580 nm (excitation/emission). For PBMC proliferation, cells were plated and activated as above but incubated for only 16 h prior to addition of Alamar Blue. Plates were read after 6 h.
For the molecule `O=S(=O)(OCC(F)(F)F)C(F)(F)C(F)(F)C(F)(F)C(F)(F)F`, the outcome was inactive.

Take `Cc1ccc(O)c(-n2nc3ccccc3n2)c1`: the outcome was inactive.

As for `OC(O)C(F)(F)C(F)(F)F`, the result was inactive.

Turning to `C[C@]12CC[C@H]3C(=CCc4cc(O)ccc43)[C@@H]1CCC2=O`, the outcome was inactive.

Regarding `CCOC(=O)CC(=O)C(F)(F)C(F)(F)F`, the result was inactive.

Turning to `NC(O)(C(F)(F)F)C(F)(F)F`, the result was inactive.

Take `CCN(CC)c1ccc(N=Nc2ccccc2)cc1`: the result was inactive.

As to `Nc1cc([N+](=O)[O-])cc(Cl)c1O`, the outcome was inactive.

On to `CCN(CC)c1ccc2c(c1)Oc1cc(N(CC)CC)ccc1C21OC(=O)c2ccccc21`, for which the outcome was inactive.

Turning to `OCC(F)(F)C(F)(F)C(F)(F)CO`, the result was inactive.

Consider `Cc1ccc(S(=O)(=O)C(I)I)cc1`, for which the AC50 is 3.03 µM (active).

As to `Cc1cnccn1`, the result was inactive.

As for `O=S(=O)(O)CCC(F)(F)C(F)(F)C(F)(F)C(F)(F)C(F)(F)C(F)(F)C(F)(F)C(F)(F)F`, the outcome was inactive and the AC50 was 5.95 µM (active).

Turning to `NCC(F)(F)C(F)(F)C(F)(F)C(F)(F)C(F)(F)C(F)(F)C(F)(F)C(F)(F)F`, the result was inactive.

For `OCCCC(F)(F)C(F)(F)C(F)(F)C(F)(F)C(F)(F)C(F)(F)C(F)(F)C(F)(F)F`, the AC50 is 41.4 µM (active) and 23.6 µM (active).

Regarding `O=S(=O)(Cl)C(F)(F)C(F)(F)C(F)(F)C(F)(F)C(F)(F)C(F)(F)C(F)(F)C(F)(F)F`, the result was inactive.

Consider `CCN(CCO)S(=O)(=O)C(F)(F)C(F)(F)C(F)(F)C(F)(F)C(F)(F)C(F)(F)C(F)(F)C(F)(F)F`, for which the AC50 was 30 µM (active) and 35.9 µM (active).

Take `Brc1nc2ccccc2s1`: the result was inactive.

`C=CC(=O)OCCC(F)(F)C(F)(F)C(F)(F)C(F)(F)F`: the AC50 is 32.7 µM (active) and 15.7 µM (active).

Take `O=C(c1ccccc1)c1ccc(O)cc1O`: the result was inactive.

Take `C=C(C)C(=O)OCC(F)(F)C(F)(F)C(F)(F)C(F)F`: the result was inactive.

For the molecule `OCC(F)(F)C(F)(F)C(F)(F)C(F)(F)C(F)(F)C(F)(F)C(F)(F)C(F)(F)CO`, the result was inactive.

Regarding `O=C(Cl)C(F)(F)C(F)(F)C(F)(F)C(F)(F)C(F)(F)C(F)(F)F`, the result was inactive.

For `O=C(O)C(F)(F)C(F)(F)C(F)(F)C(F)(F)C(F)(F)C(F)(F)C(F)F`, the outcome was inactive.

For `OCCCCC(F)(F)C(F)(F)C(F)(F)C(F)(F)F`, the result was inactive.

For `O=C(O)C(F)(F)C(F)(F)C(F)(F)OC(F)(C(F)(F)F)C(F)(F)F`, the result was inactive.

For `O=C=Nc1cccc2c(N=C=O)cccc12`, the result was inactive.

As to `NC(=O)C(F)(F)C(F)(F)C(F)(F)C(F)(F)C(F)(F)C(F)(F)C(F)(F)F`, the outcome was inactive.

On to `O=C1c2c(O)ccc(Nc3ccc(CCO)cc3)c2C(=O)c2c([N+](=O)[O-])ccc(O)c21`, for which the AC50 was 20 µM (active).

In the case of `OCC(O)CC(F)(F)C(F)(F)C(F)(F)C(F)(F)F` (stereo not given), the result was inactive.

As to `CNS(=O)(=O)C(F)(F)C(F)(F)C(F)(F)C(F)(F)C(F)(F)C(F)(F)C(F)(F)C(F)(F)F`, the outcome was inactive.

For the molecule `OCC(O)CC(F)(F)C(F)(F)C(F)(F)C(F)(F)C(F)(F)C(F)(F)C(F)(F)C(F)(F)F` (stereo not given), the result was inactive.

For `CC1=CC2C3C=CC(C3)C2C1C` (stereo not given), the outcome was inactive.

Turning to `CCN=C1C=CC(=C(c2ccc(N(CC)CC)cc2)c2ccc(N(CC)CC)cc2)c2ccccc21`, the AC50 is 1.42 µM (active) and 1.55 µM (active).

Turning to `C[Si](Cl)(Cl)CCC(F)(F)C(F)(F)C(F)(F)C(F)(F)C(F)(F)C(F)(F)F`, the outcome was inactive.

Regarding `O=C=NCc1cccc(CN=C=O)c1`, the result was inactive.

Turning to `NS(=O)(=O)C(F)(F)C(F)(F)C(F)(F)C(F)(F)C(F)(F)C(F)(F)F`, the half-maximal activity concentration (AC50) is 5.95 µM (active) and 46.8 µM (active).

For `FC(F)(F)C(F)(F)C(F)(F)C(F)(F)C(F)(F)C(F)(F)C(F)(F)CCI`, the result was inactive.

As to `CCN(CC)c1ccc(C=O)c(O)c1`, the outcome was inactive.
